From PubChem BioAssay
In the library only some 19% were active in any assay of this set; here they are far more common.
IL1B secr inh: inhibitors of inflammasome signaling (IL-1 beta secretion) | THP-1 LPS/ATP IL-1B secretion, AlphaLISA, 16 h; stronger effect = lower value | activity change, % at 57.5 µM | 360,000 compounds, 4.7% hits; in the data active = activity change below about -50%; inconclusive = mostly about -30% to -49%
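THP-1 cells pretreated 1 hr with compounds (up to 57.5 uM final), then stimulated with LPS (250 ng/mL final) plus ATP (1.25 mM final); secreted IL-1B measured by AlphaLISA after 16 hr, decreased signal indicating inhibition.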
DT40 TDP1 CPT: DT40-hTDP1 cell growth loss with CPT; chicken DT40 Tdp1-/-;hTDP1 cells + 20 nM CPT, ATP luminescence, 48 h; Potency, µM (highest dose often 46.2 µM), without a hit: at the highest dose activity change, negative = growth inhibition, actives largely listed as inhibitors; 420,000 compounds, 12% hits; AID 686979; note: potency is the fitted concentration of half-maximal effect; nearly all actives have a fitted effect of over 55% in size
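Chicken DT40 Tdp1-/- cells stably complemented with human TDP1 were seeded at 400 cells/well in medium containing 20 nM camptothecin, exposed to pin-transferred compounds, and grown at 37 °C for at least 48 hr. Viability was read as ATP luminescence.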
ELG1 repair inh: inhibitors of ELG1-dependent DNA repair in HEK293T cells; HEK293T ELG1-luciferase reporter, luminescence, 16 h; DNA damage induced by 5-fluorouridine; Potency, µM (top dose mostly 46.1 µM), for inactives: top-dose activity change, negative = inhibition, hits mostly inhibitors; 330,000 compounds, 2.3% hits; AID 504467; note: potency is the fitted concentration of half-maximal effect; nearly all actives have a fitted effect of over 55% in size
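DMSO vehicle served as the neutral condition. Each well held 2,000 cells given 5-fluorouridine plus compound; after 16 hr at 37 °C/5% CO2, ONE-Glo was added and luciferase measured 30 min later.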
HT1080 IDH1KD tx: toxicity to HT-1080 IDH1 knockdown cells (counter line) | HT-1080 IDH1 knockdown viability, ATP luminescence, 48 h | Potency, µM (top dose mostly 46.1 µM), for the others: at the highest dose activity, negative = toxicity, usual class: cytotoxic | 360,000 compounds, 2% hits;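 note: potency is the fitted concentration of half-maximal effect; 0% = DMSO wells and -100% = cell-free medium wells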
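Using the IDH1-knockdown HT-1080 line run in the same batch and compound series as the NT line, viability after 48 h at 37 °C was determined by CellTiter-Glo luminescence and expressed as % activity.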
HT1080NT lethal: kills 2HG-producing HT-1080-NT fibrosarcoma cells; AID 686970; 360,000 compounds, 1.6% hits; Potency, µM (titrated, usually from 46.1 µM), inactives show at the highest dose activity, negative = less viability, hits mostly cytotoxic; HT-1080-NT fibrosarcoma viability, CellTiter-Glo ATP luminescence, 48 h;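 note: NT is the 2HG producing partner of a matched IDH1 knockdown line; potency is the fitted concentration of half-maximal effect; 0% = DMSO-treated cells and -100% = media-only wells without cells; nearly all actives have a fitted effect of over 55% in size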
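Viability of the 2HG-overproducing fibrosarcoma line after 48 hours of compound exposure at 37 degrees C was determined by luminescence with CellTiter-Glo, and concentration-effect curves were then fitted and categorized.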
DT40 TDP1 no CPT: qHTS for Inhibitors of human tyrosyl-DNA phosphodiesterase 1 (TDP1): qHTS in cells in absence of CPT. DT40 Tdp1-/- hTDP1 cells, no CPT, ATP luminescence, 48 h. Potency, µM (top dose mostly 46.2 µM), for inactives: at the top dose activity change, negative = growth inhibition, hits mostly inhibitors. 420,000 compounds, 15% hits. AID 686978, 2013; note: potency is the fitted concentration of half-maximal effect; nearly all actives have a fitted effect of over 55% in size
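Compound effects on proliferation are scored in DT40 Tdp1-/-;hTDP1 cells in the absence of CPT. ATP levels (CellTiter-Glo luminescence) are recorded after a ≥48 hr, 37 °C incubation.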
ELG1 FLuc counter: luciferase inhibition in cell-free luciferin readout for ELG1 hits | cell-free firefly luciferase luminescence counter-screen, ViewLux | shares compounds with ELG1 repair inh | 350 compounds, 3% hits | Potency, µM (titrated, usually from 46.1 µM), inactives show at the top dose activity change, negative = inhibition, actives largely listed as inhibitors; note: potency is the fitted concentration of half-maximal effect
ELG1-Luc inh: human ELG1 repair inhibition, luciferase-tagged ELG1 confirmation | shares compounds with ELG1 repair inh | HEK293T ELG1-luciferase levels, luminescence; cells co-treated with 5-fluorouridine | Potency, µM (doses to about 46.1 µM), without a hit: at the top dose activity change, negative = inhibition, most hits filed as inhibitors | 670 compounds, 68% hits; note: potency is the fitted concentration of half-maximal effect; nearly all actives have a fitted effect of over 55% in size
Target sequence (Q96QE3 whole entry, looked up): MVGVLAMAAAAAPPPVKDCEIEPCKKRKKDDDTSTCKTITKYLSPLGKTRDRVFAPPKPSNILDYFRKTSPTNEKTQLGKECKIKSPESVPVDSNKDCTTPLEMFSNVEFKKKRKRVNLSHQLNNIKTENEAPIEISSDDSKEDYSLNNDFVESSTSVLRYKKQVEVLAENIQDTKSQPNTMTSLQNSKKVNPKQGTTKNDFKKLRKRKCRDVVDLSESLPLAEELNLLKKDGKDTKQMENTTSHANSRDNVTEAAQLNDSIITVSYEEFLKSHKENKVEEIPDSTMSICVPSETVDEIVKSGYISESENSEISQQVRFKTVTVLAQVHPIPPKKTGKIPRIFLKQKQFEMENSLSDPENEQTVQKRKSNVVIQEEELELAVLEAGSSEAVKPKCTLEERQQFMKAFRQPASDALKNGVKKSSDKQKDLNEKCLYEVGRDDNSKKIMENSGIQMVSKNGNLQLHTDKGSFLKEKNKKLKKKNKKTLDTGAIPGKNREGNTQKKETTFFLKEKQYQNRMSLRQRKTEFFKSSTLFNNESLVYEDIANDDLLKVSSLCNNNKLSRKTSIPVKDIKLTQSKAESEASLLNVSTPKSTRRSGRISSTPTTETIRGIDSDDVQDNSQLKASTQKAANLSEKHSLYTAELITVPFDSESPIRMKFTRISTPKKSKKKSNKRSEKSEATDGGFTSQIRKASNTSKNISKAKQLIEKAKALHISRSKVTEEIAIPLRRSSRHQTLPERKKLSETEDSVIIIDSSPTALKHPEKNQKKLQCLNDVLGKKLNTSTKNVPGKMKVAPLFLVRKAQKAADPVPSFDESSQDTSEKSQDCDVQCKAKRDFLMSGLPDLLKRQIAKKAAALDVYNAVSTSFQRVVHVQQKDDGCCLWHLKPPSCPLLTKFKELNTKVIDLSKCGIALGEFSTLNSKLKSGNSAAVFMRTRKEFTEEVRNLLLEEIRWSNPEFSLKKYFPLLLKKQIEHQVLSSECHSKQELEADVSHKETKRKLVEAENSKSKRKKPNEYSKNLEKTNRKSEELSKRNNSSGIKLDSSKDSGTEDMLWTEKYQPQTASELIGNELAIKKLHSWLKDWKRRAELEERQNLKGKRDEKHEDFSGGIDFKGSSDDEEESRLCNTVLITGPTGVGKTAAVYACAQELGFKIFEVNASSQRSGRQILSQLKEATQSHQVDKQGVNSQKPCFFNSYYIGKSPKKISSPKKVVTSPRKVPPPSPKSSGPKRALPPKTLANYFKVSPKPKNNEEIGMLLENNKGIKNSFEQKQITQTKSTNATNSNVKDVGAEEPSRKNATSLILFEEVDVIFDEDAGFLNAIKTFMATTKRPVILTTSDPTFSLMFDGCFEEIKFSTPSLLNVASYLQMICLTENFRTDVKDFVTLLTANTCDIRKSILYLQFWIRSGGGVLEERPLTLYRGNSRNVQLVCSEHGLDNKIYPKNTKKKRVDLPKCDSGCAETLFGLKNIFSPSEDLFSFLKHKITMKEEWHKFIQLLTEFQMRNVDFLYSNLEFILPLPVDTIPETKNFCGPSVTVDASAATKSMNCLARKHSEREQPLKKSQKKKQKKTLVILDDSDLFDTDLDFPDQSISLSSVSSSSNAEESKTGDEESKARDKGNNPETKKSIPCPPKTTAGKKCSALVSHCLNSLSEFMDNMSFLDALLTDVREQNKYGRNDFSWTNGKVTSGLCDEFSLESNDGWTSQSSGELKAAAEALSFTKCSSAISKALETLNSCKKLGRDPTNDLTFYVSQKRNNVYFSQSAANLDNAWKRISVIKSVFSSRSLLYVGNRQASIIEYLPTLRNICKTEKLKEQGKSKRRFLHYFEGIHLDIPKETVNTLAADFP
ELG1 MMS Luc: inhibits ELG1-dependent repair under MMS stimulation in HEK293T cells; Potency, µM (series often up to 46.1 µM), inactives show at the top dose activity change, negative = inhibition, most hits filed as inhibitors; shares compounds with ELG1 repair inh; HEK293T luciferase-tagged ELG1 level, MMS stimulated; AID 624249; 670 compounds, 53% hits; note: potency is the fitted concentration of half-maximal effect; nearly all actives have a fitted effect of over 60% in size
ELG1 5-FU: confirmation of ELG1 repair inhibitors: viability with 5FU. Potency, µM (top dose mostly 46.1 µM), inactives show at the highest dose activity change, negative = viability loss, hits mostly cytotoxic. 670 tested, under 10 active. cell viability with 5-FU, ELG1-dependent repair. shares compounds with ELG1 repair inh;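 note: ELG1-luc HEK293T cells cotreated with 5-fluorouridine at 10 µM final; potency is the fitted concentration of half-maximal effect; viability measured 16 h after compound addition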
ELG1 MMS cell: confirmation of ELG1 repair inhibitors: viability with MMS | shares compounds with ELG1 repair inh | Cell viability with MMS, ELG1-dependent DNA repair | Potency, µM (highest dose often 46.1 µM), inactives show at the top dose activity change, negative = viability loss, actives largely listed as cytotoxic | 670 compounds, 33% hits;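 note: ELG1-luc HEK293T cells co-treated with 10 µM MMS; potency is the fitted concentration of half-maximal effect; viability read 16 h after compound addition; nearly all actives have a fitted effect of over 60% in size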
Cell viab unstim: counter-screen for ELG1 repair inhibitors: unstimulated cell viability; shares compounds with ELG1 repair inh; cell viability counter-screen, unstimulated, luminescence; Potency, µM (series often up to 45.9 µM), for the others: at the top dose activity change, negative = loss of viability, most hits filed as cytotoxic; 900 compounds, 8% hits; AID 624252;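 note: potency is the fitted concentration of half-maximal effect; compound exposure lasted 16 hours before reading; nearly all actives have a fitted effect of over 55% in size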
FLuc enzyme: inhibits purified firefly luciferase, counter-screen for ELG1 hits; shares compounds with ELG1 repair inh; purified firefly luciferase, luminescence counter-screen; Potency, µM (top dose mostly 57.5 µM), inactives show top-dose activity, negative = inhibition, hits mostly inhibitors; 350 compounds, 10% hits; note: potency is the fitted concentration of half-maximal effect
Numbers without * were called inactive; ? = inconclusive; . = no result given. Unless noted, calls come from the whole dose curve; as a rule, active = well fitted curve in the direction sought with a large enough effect; inconclusive = small, poorly fitted or top-dose-only effect, or another doubt; inactive = no such curve, though single readings can be large; an effect the other way counts as inactive or inconclusive. Unless noted, % is set by controls: 0 for no effect and ±100 for the full control effect.

SMILES	IL1B secr inh	DT40 TDP1 CPT	ELG1 repair inh	HT1080 IDH1KD tx	HT1080NT lethal	DT40 TDP1 no CPT	ELG1-Luc inh	ELG1 MMS Luc	ELG1 5-FU	ELG1 MMS cell	Cell viab unstim	others
CCc1ccc(-c2nc(CN3CCC(C(=O)N4CCN(c5ccccn5)CC4)CC3)c(C)o2)cc1	-52.7*	23.1µM*	4.11µM*	?	-25.5%	18.4µM*	7.05µM*	7.91µM*	-5.3%	7.91µM*	?
O=[N+]([O-])c1ccccc1S(=O)(=O)N1CCN(c2ccc(F)cc2)CC1	-12.8	9.6%	-8.9%	21.9%	8.3%	-25.0%	.	.	.	.	.
COC(=O)c1[nH]c2ccc(Cl)cc2c1NC(=O)CCN1CCOCC1	0.0	-3.5%	-11.2%	-5.4%	-1.8%	-13.7%	.	.	.	.	.
CCOC(=O)N1CCN(C(=O)c2ccc3c(c2)N=C(C)c2cc(Cl)ccc2S3)CC1	-10.4	?	3.66µM*	1.8%	24.6%	11.6µM*	8.88µM*	?	?	?	?
CCOC(=O)C1CCN(c2ncnc3c2cnn3-c2ccc(OC)cc2)CC1	17.5	-14.8%	-5.2%	-24.3%	-3.2%	-29.6%	.	.	.	.	.
CN(C)CCCNc1ccc(-c2cc(Nc3cccc(Cl)c3)ncn2)cn1	-2.6	?	?	-4.1%	-14.1%	?	.	.	.	.	.
CCNC(=O)CC1C(=O)N(c2cccc(C)c2)C(=O)N1CCC(C)C (stereo not given)	11.1	13.0%	1.3%	11.9%	14.5%	-4.8%	.	.	.	.	.
COc1ccc(CN2C(=O)c3ccccc3C2=O)cc1C(=O)OCC(=O)NC1CCCCC1	-4.0	4.8%	-18.8%	6.4%	1.2%	3.6%	.	.	.	.	.
O=C1CC(N2CCN(c3ccccn3)CC2)C(=O)N1CC(c1ccccc1)c1ccccc1 (stereo not given)	17.3	23.1µM*	4.11µM*	-20.4%	-20.6%	?	28.1µM*	?	-7.6%	?	?
CCSc1ccccc1C(=O)N1CCCC1	4.9	-12.1%	-5.3%	-5.8%	-4.4%	-11.3%	.	.	.	.	.
Cc1cc(NC(=O)c2cnn3c(C(F)F)cc(C4CC4)nc23)no1	-4.9	?	-10.5%	-0.8%	0.0%	11.6µM*	?	-2.8%	-1.4%	-5.8%	-12.2%	ELG1 FLuc counter=0.8%;FLuc enzyme=-5.3%
Cc1cc(NC(=O)c2cnn3c(C(F)(F)F)cc(-c4ccccc4)nc23)no1	-69.4*	13µM*	7.31µM*	0.0%	0.0%	23.1µM*	5µM*	?	10.0%	?	?	ELG1 FLuc counter=98.1%;FLuc enzyme=-4.0%
COc1ccc(C2NC(c3ccc(OC)cc3)C(C)C(=O)C2C)cc1 (stereo not given)	0.0	-20.6%	-7.3%	6.9%	-0.9%	?	.	.	.	.	.
CC(C(=O)NC1CCCC1)n1c(-c2ccccn2)nc2ccccc21 (stereo not given)	13.1	?	.	-11.4%	-1.2%	?	.	.	.	.	.
CN(C1CCCCC1)S(=O)(=O)c1ccc2c(c1)c(=O)c(C(=O)N1CCN(c3ccccc3F)CC1)cn2C	.	0.9%	.	.	.	-0.1%	.	.	.	.	.
O=c1[nH]c2ccc(NCc3ccc(F)cc3)cc2[nH]1	26.1	9.5%	?	2.2%	1.6%	?	.	.	.	.	.
Nc1ccc(/C=C/c2ccc3cccnc3c2)cc1	.	?	.	.	.	15.8µM*	.	.	.	.	-1.3%	ELG1 FLuc counter=42.9%;FLuc enzyme=0.366µM*
COc1ccccc1NC(=O)Nc1nc(CC(=O)Nc2ccc(F)c(F)c2)cs1	-69.2*	?	4.61µM*	11.5%	-7.3%	14.6µM*	22.3µM*	7.6%	5.9%	-7.4%	?
CCCCCCC1(C)NC(=S)N(c2ccccc2)N1 (stereo not given)	25.6	-27.2%	?	?	-56.1%	?	19.1%	23.6%	-7.7%	-14.9%	?
O=C(CCCN1C(=O)/C(=C/c2ccccc2Cl)SC1=S)NNC(=O)c1cccnc1	-7.2	?	8.3%	-10.7%	-8.1%	?	.	.	.	.	.
O=Cc1cn(CC(=O)Nc2ccc(F)cc2)c2ccccc12	32.3	?	3.66µM*	-6.1%	-9.3%	9.2µM*	-3.8%	3.15µM*	-3.4%	14.1µM*	-2.6%
O=c1c2ccccc2nc(/C=C/c2cccc([N+](=O)[O-])c2)n1CCO	?	-9.0%	?	-10.1%	-17.2%	?	.	.	.	.	.
COc1ccc(-c2cn(Cc3ccc(C(=O)c4ccccc4)cc3)nn2)cc1	20.1	2.06µM*	?	?	?	7.31µM*	.	.	.	.	?
O=[N+]([O-])c1ccc2ncnc(N3CCN(Cc4ccc5c(c4)OCO5)CC3)c2c1	26.9	13µM*	2.06µM*	-15.0%	-17.3%	9.2µM*	4.99µM*	12.5µM*	-10.6%	25µM*	?
